Where “and” joins values, the source holds several entries; their conditions need not be identical. Equal values may be shown once. Results filed as inconclusive are left out. Some structures have more than one record in an assay (separate samples or runs), and their calls can disagree. Calls of active or inactive are those of the source. The call rests on the fitted dose curve; in most records, active means well fitted inhibition curve with a large enough effect; inconclusive means small, poorly fitted or top-dose-only effect, or effect the other way; inactive means no such curve, though single readings can be large or run the other way.

Potency data for 34 molecules are collected here from PubChem BioAssay AID489037 (National Center for Advancing Translational Sciences (NCATS), 2010).

This test has as its target Nuclear receptor ROR-gamma (Mus musculus) (UniProt P51450). The test is described as follows: Secondary confirmation assay for inhibitors of ROR gamma transcriptional activity. The method, boiled down: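 Drosophila Schneider cells stably expressing Gal4-DBD/ROR gamma fusion (metallothionein promoter) with UAS-Photinus luciferase reporter. Compound preincubated 1 hr, then copper sulfate 700 uM final added; 20 hr at ambient temperature, luminescence read.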

Nuclear receptor ROR-gamma (Mus musculus), sequence (P51450 whole entry, looked up, the tested form may be a part): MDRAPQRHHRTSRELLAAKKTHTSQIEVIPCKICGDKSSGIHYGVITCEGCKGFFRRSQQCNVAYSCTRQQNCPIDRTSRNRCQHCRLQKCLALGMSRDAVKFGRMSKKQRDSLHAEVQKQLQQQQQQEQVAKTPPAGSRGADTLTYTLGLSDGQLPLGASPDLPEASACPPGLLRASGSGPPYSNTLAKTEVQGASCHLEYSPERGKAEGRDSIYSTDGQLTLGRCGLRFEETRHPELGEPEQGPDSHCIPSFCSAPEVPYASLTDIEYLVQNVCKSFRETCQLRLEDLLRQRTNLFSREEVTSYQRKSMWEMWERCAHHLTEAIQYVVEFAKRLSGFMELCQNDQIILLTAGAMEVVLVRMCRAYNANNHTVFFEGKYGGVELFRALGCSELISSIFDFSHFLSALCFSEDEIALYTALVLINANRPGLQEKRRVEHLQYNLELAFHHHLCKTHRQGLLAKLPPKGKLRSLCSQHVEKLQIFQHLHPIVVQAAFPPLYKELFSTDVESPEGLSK

With `Cc1cc(C)c2[nH]c(C(=O)Nc3ccc4c(c3)OCO4)cc2c1`, the Potency is 0.257 µM (active).

On to `CCN(CC)c1ccc(/C=N/n2c(-c3ccccc3Br)n[nH]c2=S)cc1`, for which the Potency was 1.62 µM (active).

Regarding `CC(C)(C)c1ccc([S+](=O)([O-])Nc2ccccc2C(O)(C(F)(F)F)C(F)(F)F)cc1`, the Potency is 16.2 µM (active).

In the case of `COc1cc(C)nc(-n2nc(C)cc2OC)n1`, the Potency was 3.23 µM (active).

As for `CN1CCN(C(=O)CCN2C(=O)/C(=C/c3ccccc3Cl)SC2=S)CC1`, the Potency was 28.8 µM (active).

Consider `COc1cc(O)c(C(CC(=O)N2CCc3ccccc3C2)c2ccc3c(c2)OCO3)c(OC)c1` (centres undefined), for which the Potency result was “inactive”.

Take `COc1cc(OC)c(C(CC(=O)N2CCCC(C)C2)c2ccc3c(c2)OCO3)c(OCc2ccccc2)c1` (centres undefined): the Potency was 6.45 µM (active).

On to `COc1cc(O)c(C(CC(=O)N2CCCC(C)C2)c2ccc(C)cc2)c(OC)c1` (centres undefined), for which the Potency is 10.2 µM (active).

For the molecule `COCC1CCCCN1C(=O)c1cc(COc2ccc3ncccc3c2)on1` (centres undefined), the Potency was 11.5 µM (active).

`COc1ccc(C(=O)/C=C/c2ccc(OC)cc2OC)c(O)c1`: the Potency is 0.575 µM (active).

In the case of `CCOC(=O)Cn1c(CN2CCc3ccccc3C2)nc2c1c(=O)n(C)c(=O)n2C`, the Potency is 5.75 µM (active).

Turning to `COc1cc(O)c(C(CC(=O)N2CCCC(CO)C2)c2ccc3c(c2)OCO3)c(OC)c1` (centres undefined), the Potency entry is “inactive”.

As for `C#CCOc1cc(OC)cc(OC)c1C(CC(=O)N1CCCC(C)C1)c1ccc2c(c1)OCO2` (centres undefined), the Potency was 9.11 µM (active).

As to `CCOC(=O)C1CCN(CC(=O)Nc2cc(C)nn2-c2nc3ccccc3s2)CC1`, the Potency was 5.75 µM (active).

In the case of `COc1cc(OC)c2c(c1)OC(=O)CC2c1ccc2c(c1)OCO2` (centres undefined), the Potency entry is “inactive”.

With `COc1cc(OC)c(C(CC(=O)N2CC(C)CC(C)C2)c2ccc3c(c2)OCO3)c(OCC(N)=O)c1` (centres undefined), the Potency is 11.5 µM (active).

On to `O=C(CCCN1C(=O)/C(=C/c2ccccc2Cl)SC1=S)Nc1cccnc1`, for which the Potency is 1.82 µM (active).

For the molecule `COc1cc(O)c(C(CC(=O)N2CCCC(C(=O)c3ccccc3)C2)c2ccc3c(c2)OCO3)c(OC)c1` (centres undefined), the Potency entry is “inactive”.

For the molecule `COc1cc(OC)c(C(c2ccccc2)C(C)(C)C(=O)N2CC(C)CC(C)C2)c(OC)c1` (centres undefined), the Potency was 5.12 µM (active).

Regarding `Cc1ccc(Sc2cncc3sc(C(N)=O)cc23)cc1`, the Potency was 0.204 µM (active).

Turning to `COc1cc(O)c(C(CC(=O)N2CCCC(C)C2)c2ccccc2C)c(OC)c1` (centres undefined), the Potency is 7.24 µM (active).

Consider `CC(C)(C)c1ccc(S(=O)(=O)Nc2ccc(C(O)(C(F)(F)F)C(F)(F)F)cc2)cc1`, for which the Potency was 20.4 µM (active).

Regarding `COc1ccc(C(CC(=O)N2CCCC(C)C2)c2ccccc2)cc1` (centres undefined), the Potency result was “inactive”.

As to `COc1cc(O)c(C(CC(=O)N2CCCCC2)c2ccc(C)cc2)c(OC)c1` (centres undefined), the Potency was 32.3 µM (active).

For the molecule `C[C@H]1O[C@@H](O[C@H]2[C@@H](O)C[C@@H](O[C@H]3[C@@H](O)C[C@H](O[C@H]4CC[C@@]5(C)[C@H](CC[C@@H]6[C@@H]5CC[C@]5(C)[C@@H](C7=CC(=O)OC7)CC[C@]65O)C4)O[C@@H]3C)O[C@@H]2C)C[C@H](O)[C@@H]1O`, the Potency was 1.44 µM (active).

As for `COc1cc(O)c(C(CC(=O)N2CCCC(C(C)C)C2)c2ccc3c(c2)OCO3)c(OC)c1` (centres undefined), the Potency is 25.7 µM (active).

With `COc1cc(O)c(C(CC(=O)NCC2CCCCC2)c2ccc3c(c2)OCO3)c(OC)c1` (centres undefined), the Potency entry was “inactive”.

For `COc1cc(O)c(C(CC(=O)N2CCC[C@H](C)C2)c2ccc3c(c2)OCO3)c(OC)c1` (some centres undefined), the Potency was 9.11 µM (active) and 3.23 µM (active) and inactive.

For the molecule `COCOc1cc(OC)cc(OC)c1C(CC(=O)N1CC(C)CC(C)C1)c1ccc2c(c1)OCO2` (centres undefined), the Potency was 4.07 µM (active).

`CC(C)[C@H](NC(=O)C1CCN(C(=O)[C@@H]2CCCN2C(=O)OC(C)(C)C)CC1)C(=O)NCc1ccc(F)cc1`: the Potency is 32.3 µM (active).

In the case of `CCn1cc(C(=O)O)c(=O)c2cnc(N3CCN(C(=S)NC(=O)c4ccccc4)CC3)nc21`, the Potency was 11.5 µM (active).

As to `CCOC(=O)c1sc(NC(=O)c2ccc(S(=O)(=O)N(C)C)cc2)nc1C`, the Potency was 0.129 µM (active).

As for `COc1cc(O)c(C(CC(=O)N2CCCC(C)C2)c2ccc(C(C)C)cc2)c(OC)c1` (centres undefined), the Potency was 14.4 µM (active).

On to `COc1cc(O)c(C(CC(=O)NC2CCC(C)CC2)c2ccc3c(c2)OCO3)c(OC)c1` (centres undefined), for which the Potency entry was “inactive”.
